The source of these data is PubChem BioAssay (EPA / NIEHS).

Values joined by “and” are separate entries in the source; they are usually repeats but may differ in a detail not shown here. Equal values may be shown once. Where a structure was tested more than once in an assay, its records may differ in their call. Active and inactive are the calls of the source. The calls were made as follows: active = hit-call score of the fitted dose curve at least 0.9, where 1 is the maximum; inactive = score below 0.9.

Read-out in this assay: Macrophage colony-stimulating factor (MCSF), CSF1 (gene 1435)
Put plainly: BSK_hDFCGF_MCSF: BioMAP Diversity Plus: hDFCGF Assay for Macrophage colony-stimulating factor (MCSF) Biomarker Activity (AID 2283060). The conditions noted are these: primary human foreskin fibroblasts; actives raise or lower the signal. How it is done: BSK_hDFCGF is a cell-based, multiplexed-readout assay that uses foreskin fibroblast, a human skin primary cell, with measurements taken at 24 hours after chemical dosing in a 96-well plate.BSK_hDFCGF_MCSF is an assay component measured in the BSK_hDFCGF assay. It measures M-CSF antibody related to regulation of gene expression using ELISA technology.Data from the assay component BSK_hDFCGF_MCSF was analyzed into 1 assay endpoint. This assay endpoint, BSK_hDFCGF_MCSF, was analyzed with bidirectional fitting relative to DMSO as the negative control and baseline of activity. Using a type of binding reporter, gain or loss-of-signal activity can be used to understand changes in the signaling as they relate to the gene CSF1. Furthermore, this assay endpoint can be referred to as a primary readout, because this assay has produced multiple assay endpoints where this one serves a signaling function. To generalize the intended target to other relatable targets, this assay endpoint is annotated to the cytokine intended target family, where the subfamily is colony stimulating factor.
The levels of cell surface (or secreted, indicated by the prefix "s") biomarker endpoints were measured by ELISA. Overt cytotoxicity to cells in confluent adherent cultures (all systems other than the BT system) was assessed by measuring total protein levels using sulforhodamine B (SRB) staining in parallel cultures at the time of biomarker measurements, indicated as SRB endpoints. For proliferation assays for adherent cell types, individual cell types are cultured at sub-confluence and relative cell numbers quantified by SRB staining at time points optimized for each system (48 h: 3C and CASM3C systems; 72 h: BT and HDF3CGF systems; 96 h: SAg system). SRB was performed by staining cells with 0.1% SRB after fixation with 10% TCA and reading wells at 560 nm.Viability and proliferation of PBMC (T cells) was quantified by Alamar Blue reduction for the SAg and BT systems. For PBMC viability (referred to as PBMC Cytotoxicity within the assay endpoint names), cells were plated (75,000/well in a 96-well plate) and then chemical samples added for 1 h before addition of activators, SEB and TSST-1 (20 ng/mL final concentration each). Cells were incubated for 90 h. Then, Alamar Blue (20 uL/well) (Invitrogen, Cat DAL1100) was added for 6 h, and the plates were read with a fluorescence microplate reader at 546/580 nm (excitation/emission). For PBMC proliferation, cells were plated and activated as above but incubated for only 16 h prior to addition of Alamar Blue. Plates were read after 6 h.
Regarding `O=NN(c1ccccc1)c1ccccc1`, the result was inactive.
In the case of `Nn1cnnc1`, the result was inactive.
Regarding `O=S(=O)(O)C(F)(F)C(F)(F)C(F)(F)C(F)(F)F`, the outcome was inactive.
The same measure, in the same setting: the result for `ClC1=C(Cl)[C@]2(Cl)[C@@H]3[C@@H](Cl)[C@H]4O[C@H]4[C@@H]3C1(Cl)C2(Cl)Cl` reads “inactive”.
Still for that read-out and setting: under `Cc1ccc(O)c(C)c1` stands “inactive”; under `O=S(=O)(O)C(F)(F)C(F)(F)C(F)(F)C(F)(F)C(F)(F)C(F)(F)F`, “inactive”.
On the same count and under the same terms, under `Cc1ccccc1CO[C@@H]1C[C@@]2(C(C)C)CC[C@]1(C)O2` stands “inactive”; under `ClC1=C(Cl)[C@]2(Cl)[C@@H]3[C@H]4C[C@H]([C@@H]5O[C@H]45)[C@@H]3[C@@]1(Cl)C2(Cl)Cl`, “inactive”.
As to `CCSC(=O)N(CC)C1CCCCC1`, the outcome was inactive.
Regarding `CN(C)CCO`, the result was inactive.
Regarding `CCC(C)(CC)c1cc(NC(=O)c2c(OC)cccc2OC)on1`, the outcome was inactive.
In the case of `O=C(N[C@H]1CN2CCC1CC2)c1cc2ccoc2cn1`, the result was inactive.
Regarding `Cc1cc(-c2ccc(N)c(C)c2)ccc1N`, the result was inactive.
Still for that read-out and setting: under `CC1=C2C[C@H]3[C@@H](CC=C4C[C@@H](O)CC[C@@]43C)[C@@H]2CC[C@]12O[C@@H]1C[C@H](C)CN[C@H]1[C@H]2C` stands “inactive”.
On to `N#Cc1ccc(N(CC(N)=O)CC(F)(F)F)cc1C(F)(F)F`, for which the result was inactive.
With `COS(=O)(=O)OC`, the result was inactive.
On the same count and under the same terms, the result for `CN(C)c1nc(=O)n(C2CCCCC2)c(=O)n1C` reads “inactive”.
Still for that read-out and setting: the result for `CC(C)(O)C(=O)Nc1ccc([N+](=O)[O-])c(C(F)(F)F)c1` reads “inactive”.
Regarding `CCCCCCCCCC[N+](C)(C)CCCCCCCCCC`, the half-maximal activity concentration (AC50) (commonly the concentration at which the activity in the assay is half-maximal) was 2.04 µM (active).
Regarding `Sc1ccccc1`, the result was inactive.
Consider `NS(=O)(=O)C(F)(F)C(F)(F)C(F)(F)C(F)(F)C(F)(F)C(F)(F)C(F)(F)C(F)(F)F`, for which the concentration at half-maximal activity (AC50) is 14.8 µM (active) and 8.52 µM (active) and 8.29 µM (active).
With `C1CC2OC2CC1C1CO1` (stereo not given), the result was inactive.
With `CO/C=C(/C(=O)OC)c1ccccc1COc1cccc(C(F)(F)F)n1`, the AC50 was 7.27 µM (active).
With `Oc1c(Cl)c(Cl)c(Cl)c(Cl)c1Cl`, the concentration at half-maximal activity (AC50) was 6.44 µM (active) and the outcome was inactive.
Consider `Clc1ccc(C(Cl)(Cl)Cl)cc1`, for which the result was inactive.
As to `CCC(C)c1cc([N+](=O)[O-])cc([N+](=O)[O-])c1O` (stereo not given), the concentration at half-maximal activity (AC50) was 4.2 µM (active).
Consider `Oc1ccc(Cl)cc1Cl`, for which the outcome was inactive.
Same read-out and setting: under `CCOP(=S)(OCC)SCSC(C)(C)C` stands “inactive”.
For the molecule `O=C(O)C(F)(F)C(F)(F)C(F)(F)C(F)(F)C(F)(F)C(F)(F)C(F)(F)C(F)(F)C(F)(F)F`, the AC50 is 30.4 µM (active) and 21.9 µM (active) and 21.6 µM (active).
Take `CCC(C)(c1ccc(O)cc1)c1ccc(O)cc1`: the outcome was inactive.
On the same count and under the same terms, under `CCCCCCCCOC(=O)c1ccccc1C(=O)OCCCCCCCC` stands “inactive”; under `Cc1cccc(C)c1N`, “inactive”.
As to `C=CC(N)=O`, the outcome was inactive.
Still for that read-out and setting: under `Cc1cc(O)ccc1Cl` stands “inactive”.
`ClC(Cl)=C(c1ccc(Cl)cc1)c1ccc(Cl)cc1`: the half-maximal activity concentration (AC50) is 20 µM (active).
Consider `C=CC(=O)NCNC(=O)C=C`, for which the result was inactive.
The same measure, in the same setting: under `CCCN(CCC)N=O` stands “inactive”.
As to `CCOC(=O)C(O)(c1ccc(Cl)cc1)c1ccc(Cl)cc1`, the AC50 was 20 µM (active).
As to `Cc1ccccc1[N+](=O)[O-]`, the result was inactive.
